# High-throughput results as filed in PubChem.
# Pf Dd2 inh: inhibitors of Plasmodium falciparum Dd2 growth | P. falciparum Dd2 growth, SYBR Green, 72 h | AID 1347417 | Potency, µM (doses to about 28.9 µM), for the others: at the top dose activity, negative = inhibition, most hits filed as inhibitors | 120,000 tested, 4.3% active; active = well fitted inhibition curve with a large enough effect;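 note: plate controls were DMSO vehicle for no effect and reference drug for full effect; nearly all actives have a fitted effect of over 65% in size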
#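 Infected erythrocytes (Dd2, 0.3% parasitemia, 2.5% hematocrit final) are added to compound in RPMI-1640/Albumax II medium, grown 72 h at 37C in low oxygen, then lysed with saponin/Triton-X containing SYBR Green and read by fluorescence.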
# Active calls of the source: *; i = inactive; [ ] = dose if it differs, or a comment. This is one part of a sample in which hits are shown more often than they occur. Potency is the fitted concentration of half-maximal effect.
SMILES,Pf Dd2 inh
COC[C@@H]1CN(Cc2c(OC)cccc2OC)C[C@H]1c1ccncc1,4.47µM*
Cc1ccc(Cn2nnc3c(=O)[nH]c(C4CCN(C(=O)Cc5ccccc5F)CC4)nc32)cc1,-27.2%
COc1ccc(C2=NOC3(CCCN(C(=O)C4CCCCC4)C3)C2)cc1 (stereo not drawn),-16.7%
O=[S+]([O-])(Nc1ccccc1)c1ccc2c(c1)OCCN(Cc1nccs1)C2,-7.5%[44.1 µM]
COc1ccc(-n2nc(C(=O)Nc3ccc(Br)cc3C)c3c4ccccc4n(C)c3c2=O)cc1,44.2%
CN(C)Cc1cc(CC2(NCc3ccc(N(C)C)cc3)COC2)no1,33.0%[44.1 µM]
COCCN1C(=O)c2ccccc2C(C(=O)Nc2cc(C)ccn2)C12CCCCC2 (stereo not drawn),12.6µM*
COc1cccc(CN2CCC(C(Cc3ccccc3F)N(C)C(=O)c3cccs3)CC2)c1O (stereo not drawn),i
COCCN1CCNc2nc(COc3cccc(C(F)(F)F)c3)n(Cc3ccccc3)c2C1=O,i
CCOc1ccc(-c2cn3c(n2)sc2cc(C(=O)NCCC4=CCCCC4)ccc23)cc1,7.08µM*
COc1ccccc1NC(=O)C(=O)c1cc(C)n(-c2cc(C)cc(C)c2)c1C,23.8%
O=C(Nc1cccc(F)c1)[C@@H]1C[C@@H](c2ccc(F)cc2)N([S+](=O)([O-])c2cccnc2)C1,i
Cc1nc(C2(C)CCN(C(=O)CCc3nc4ccccc4[nH]3)CC2)no1,17.9%
COc1cccc(CNC(=O)C2(C)CCCCC(=O)N2)c1OC (stereo not drawn),-17.5%
Cc1cccc(C)c1NC(=O)Cn1c(=O)n(CC2CCC(C(=O)NCCc3ccccc3)CC2)c(=O)c2ccccc21 (stereo not drawn),i
O=C(c1ccc(C(F)(F)F)cc1)N1CCC(n2c(=O)[nH]c3ccccc32)CC1,-23.2%
O=C(/C=C/c1cn(CC(O)CN2CCCCCC2)c2ccccc12)c1ccc(Br)cc1 (stereo not drawn),10µM*
CCN(CC)C(=O)C1CCN(c2nnc(C)c3c(C)n(-c4ccc(Cl)cc4)nc23)CC1,82.0%[5.79 µM]
COCC(=O)N1CC[C@H]2CC(=O)N(CCc3cccc(OC)c3OC)CC[C@H]2C1,-15.1%[44.1 µM]
CCc1csc(CNC(=O)c2ccc(N3C[C@@H](C)O[C@@H](C)C3)nc2)n1,i
O=C(c1cc(-c2cccnc2)nc2ccccc12)N1CCCC2(CCOC2)C1 (stereo not drawn),-6.4%
Cc1noc(C)c1CNCC1(CO)C[C@@H](O)[C@@H](O)C1 (stereo partly drawn),-9.9%[44.1 µM]
CN(CC1CCOC1)S(=O)(=O)Cc1ccccc1Cl (stereo not drawn),1.9%[5.79 µM]
COc1ccc(N2CCN(CC(O)COc3c(OC)cccc3OC)CC2)cc1 (stereo not drawn),11.8%
O=C(Cn1cc(SCc2ccccc2Cl)c2ccccc21)N1CCCCCC1,-21.1%
SMILES,Pf Dd2 inh
COc1ccccc1N1CCN(C(=O)C[C@@H]2O[C@H](CNC(=O)c3ccc(N(C)C)cc3)[C@@H](O)[C@H]2O)CC1,i
COc1ccc2[nH]c(C[C@@H]3C[C@@H](C(C)C)[C@H](CNC(=O)c4cnccn4)C=C3C)nc2n1,i
CCCNC(=O)NC[C@H]1O[C@@H]2C[C@@H](CC(=O)NC(C)C)O[C@@H]2[C@@H]1O,18.6%[44.1 µM]
O=C(NCc1cccs1)c1nc(-c2ccc(F)cc2)c2ccccn12,-22.3%
O=S(=O)(c1ccc(Cl)s1)N1CCC(n2cnnc2C2CC2)CC1,0.4%
COc1cccc(C(=O)N2CCC(N3C[C@H](O)C[C@H]3C(=O)N3CCc4ccccc4C3)CC2)c1,1.41µM*
COCCn1c(C)cnc1CC1CCN(C(=O)c2ccc(OC)nc2)CC1,16.3%
c1ccc(CN2CCC[C@H]2c2nc(-c3ccnc(N4CCOCC4)c3)no2)nc1,7.08µM*
O=C(NCCSc1c(-c2ccc(Cl)cc2)[nH]c2ccccc12)c1ccc(S(=O)(=O)N2CCOCC2)cc1,8.91µM*
Cc1cccc(N2CCN(C(=O)c3cc4c(=O)n(C)c5ccccc5c4s3)CC2C)c1 (stereo not drawn),4.8%
CC(C)c1nc2c(c(-c3ccc(O)cc3)n1)CN([S+](=O)([O-])c1cccs1)CC2,i
COc1ccc(CN2CCc3oc(C)c(C(=O)N4CCOCC4)c3C2)cc1,i
O=C(Nc1cccc(Br)c1)N1CC2CC(C1)[C@H]1CCCC(=O)N1C2 (stereo partly drawn),-15.2%
Cc1ccc(C(=O)CC2(O)C(=O)N(Cc3ccccc3)c3ccc(Br)cc32)cc1 (stereo not drawn),10µM*
CC1=C[C@@H](CN(C)CCN(C)C)[C@H](C(C)C)C[C@H]1Cc1nnc(-c2ccccc2)o1,3.55µM*
CCOc1ccccc1CN1CCC2(CCN(C(=O)c3ccc(OC)cc3)CC2)Oc2ccccc21,-20.1%
O=C1NC(=NC2CCCC2)C2(CCCN([S+](=O)([O-])c3ccccc3)C2)N1c1cc(F)cc(F)c1 (stereo not drawn),-20.1%
CC(C)NC[C@H]1O[C@@H]2C[C@@H](CC(=O)NC(C)C)O[C@@H]2[C@@H]1O,11.7%[44.1 µM]
CCOC(=O)C1(Cc2ccccc2Cl)CCN(S(=O)(=O)c2ccccc2)CC1,-17.7%
